A selection: hits, their analogues and other compounds. The true share with any hit is near 9.4%.
FLuc counter: inhibits or activates purified firefly luciferase, miR-21 counter-screen | P08659 | purified FLuc, Km substrates, luminescence inhibition | 360,000 tested, 6.9% active | Potency, µM (top dose mostly 57.5 µM), without a hit: at the highest dose activity change, negative = inhibition, hits mostly inhibitors;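 also: plate controls were vehicle for no effect and reference inhibitor for full effect; nearly all actives have a fitted effect of over 55% in size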
Target sequence (P08659 whole entry, looked up): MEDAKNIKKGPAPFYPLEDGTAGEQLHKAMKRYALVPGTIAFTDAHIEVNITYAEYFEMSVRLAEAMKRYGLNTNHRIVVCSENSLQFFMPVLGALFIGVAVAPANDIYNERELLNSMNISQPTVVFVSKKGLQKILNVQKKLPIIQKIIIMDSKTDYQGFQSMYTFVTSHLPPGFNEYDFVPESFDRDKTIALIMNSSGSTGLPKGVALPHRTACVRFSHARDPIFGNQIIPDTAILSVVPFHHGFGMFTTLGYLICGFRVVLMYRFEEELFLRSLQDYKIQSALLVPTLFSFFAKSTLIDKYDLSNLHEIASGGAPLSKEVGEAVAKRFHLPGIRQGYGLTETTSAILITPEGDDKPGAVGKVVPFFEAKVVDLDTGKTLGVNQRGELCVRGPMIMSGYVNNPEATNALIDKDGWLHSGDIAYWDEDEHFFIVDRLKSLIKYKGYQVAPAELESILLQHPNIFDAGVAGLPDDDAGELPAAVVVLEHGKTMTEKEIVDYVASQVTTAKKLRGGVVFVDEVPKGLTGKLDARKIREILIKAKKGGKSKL
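Purified P. pyralis luciferase, 10 nM final, with Km-level 10 uM D-luciferin and 10 uM ATP in 50 mM Tris acetate pH 7.5, 10 mM Mg acetate, 0.01% Tween-20, 0.05% BSA; 6-point qHTS titration about 60 µM downward; luminescence read.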
ELG1 repair inh: blocks ELG1-dependent DNA repair in HEK293T cells. Potency, µM (series often up to 46.1 µM), inactives show at the top dose activity change, negative = inhibition, actives largely listed as inhibitors. HEK293T ELG1-luciferase reporter, luminescence, 16 h; DNA damage induced by 5-fluorouridine. AID 504467. 330,000 tested, 2.3% active; also: % is scaled to controls: 0 for no effect and ±100 for the full control effect; nearly all actives have a fitted effect of over 55% in size
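Luminescence from the luciferase reporter, measured 30 min after ONE-Glo reagent at room temperature, was the read-out. Beforehand, 2,000 cells per well were exposed for 16 hr at 37 °C to 5-fluorouridine together with compound or vehicle.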
Rab9 prom act: activates the Rab9 promoter; Huh7 Rab9 promoter-luciferase reporter, luminescence, 24 h; Potency, µM (top dose mostly 9.22 µM), inactives show at the highest dose activation, negative = inhibition, usual class: activators; 320,000 tested, 2.8% active; also: % of control where 0% means no effect; nearly all actives have a fitted effect of over 60% in size
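Rab9 promoter-driven luciferase in stably transfected Huh7 cells; 1500 cells/well rested 2 h, exposed to compound in DMSO for 24 h at 37 °C, 5% CO2. Luminescence read 10 min after adding luciferase reagent at ambient temperature.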
SMN2 splice enh: enhancers of SMN2 splice variant expression; 210,000 tested, 2.8% active; AID 1458; HEK293 SMN2-luciferase splicing reporter, luminescence, 30-36 h; Potency, µM (highest dose often 46.1 µM), without a hit: top-dose activity change, positive = activation, hits mostly activators; also: % of control where 0% means no effect; nearly all actives have a fitted effect of over 55% in size
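qHTS luciferase splicing reporter: luminescence rises when SMN2 exon 7 is included in transfected HEK293 cells. Compound exposure lasted 30-36 h at 37C, with 4.5 mM final sodium butyrate as control, followed by a ONE-Glo read.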
ELG1 genotox: induces genotoxicity in HEK293T cells with luciferase-tagged ELG1. HEK293T ELG1-luciferase reporter, luminescence, 16 h. Potency, µM (titrated, usually from 46 µM), inactives show at the top dose activity change, positive = activation, usual class: activators. 330,000 tested, 1.3% active; also: % of control where 0% means no effect; nearly all actives have a fitted effect of over 60% in size
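ELG1-luciferase HEK293T cells, 2,000/well; compound pinned in; 16 hr, 37 °C, 5% CO2; ONE-Glo, 30 min RT; luminescence on CCD imager.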
NPC1 prom act: activators of NPC1 promoter | 320,000 tested, 2.4% active | Huh7 NPC1 promoter luciferase reporter, 24 h | Potency, µM (doses to about 9.22 µM), inactives show at the top dose activation, usual class: activators; also: % of control where 0% means no effect; nearly all actives have a fitted effect of over 60% in size
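Readout is luciferase luminescence, reflecting NPC1 promoter activation in stably transfected Huh7 cells after 24 h compound exposure at 37 °C in reduced-serum medium with 10% FBS.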
* hit, by the source's call; ? = inconclusive; . = no result given; [ ] = dose if it differs, or a comment. Calls follow the shape of the dose curve; as a rule, active = well fitted curve in the direction sought with a large enough effect; inconclusive = small, poorly fitted or top-dose-only effect, or another doubt; inactive = no such curve, though single readings can be large; an effect the other way counts as inactive or inconclusive. Potency is read from the fitted curve at half-maximal effect.

SMILES | FLuc counter | ELG1 repair inh | Rab9 prom act | SMN2 splice enh | ELG1 genotox | NPC1 prom act
COc1ccc(-c2cc(C(=O)Nc3cc(Cl)ccc3OC)no2)cc1 | 3.7% | 0.1% | 13.9% | . | -0.8% | 24.0%
Nc1c(C(=O)Nc2cccc(F)c2)nnn1-c1ccc2c(c1)OCCO2 | 0.601µM* | ? | 0.316µM* | . | 0.651µM* | 0.1µM*
C(=N\NC1=Nc2cccc3cccc1c23)/c1ccccn1 | 1.51µM* | ? | -23.0% | -44.3% | ? | -34.4%
CC(C)(C)c1ccc(-c2cc(C(=O)NNC(=O)Nc3ccccc3)c3ccccc3n2)cc1 | 0.477µM* | ? | 20.9% | 14.1µM* | ? | ?
Cc1nc2ccc(NC(=O)CS(=O)(=O)c3ccccc3)cc2s1 | 15.1µM* | ? | ? | . | ? | ?
Oc1ccc(-c2nccc(-c3ccc(F)cc3)n2)cc1 | 13.5µM* | ? | ? | . | ? | ?
Nc1sc(-c2ccccc2)c(Cc2ccccc2)c1C(=O)O | 16.9µM* | -7.4% | -1.0% | -52.8% | 1.3% | -4.9%
CC(C)c1cc(C(=O)Nc2cc(Cl)ccc2O)no1 | 7.57µM* | ? | 1.58µM* | 12.6µM* | ? | 2.82µM*
CCOC(=O)CCNC(=O)c1ccccc1Br | -8.9% | ? | 3.1% | 8.2% | 7.2% | -0.7%
Fc1ccccc1/C=N/n1cc(-c2ccccc2)[nH]c1=S | ? | ? | 3.98µM* | . | 2.2% | 1.12µM*
COc1ccc(-c2noc(-c3cccc(OC)c3OC)n2)cc1 | 2.39µM* | . | . | 12.6µM* | . | .
O=C(NN1CCOCC1)c1ccc(Cl)c([N+](=O)[O-])c1 | 0.1% | 6.1% | 6.5% | . | 1.4% | 3.9%
O=C1C(Cl)=C(NCCc2ccccc2)C(=O)N1CCc1ccccc1 | -15.7% | ? | 14.4% | 12.6% | ? | 13.4%
Cc1oc(-c2cccc(Br)c2)nc1CN1CCC(C(=O)NCc2ccccc2)CC1 | -17.0% | . | . | . | . | .
CCNC(=O)CCCOc1ccc(Cl)cc1Cl | ? | ? | 5.7% | 4.0% | ? | 2.7%
CC(C)c1nn2c(=O)cc(COC(=O)c3cccc(NC(=O)CCc4ccccc4)c3)nc2s1 | -16.9% | . | . | . | . | .
CC(C)Oc1ccc(CNC(=O)c2ccc(CS(=O)Cc3ccccc3Cl)o2)cc1 (stereo not given) | -18.2% | . | . | . | . | .
Cc1c(CCC(=O)NCc2ccc(F)cc2)c(=O)oc2cc(O)ccc12 | 3.2% | . | . | . | . | .
OC[C@H](S)CS | . | . | . | -1.6%[9.22 µM] | . | .
CC(C)(C)OC(=O)CN1C(=O)S/C(=C\c2ccc(-c3cccc(C(=O)O)c3)o2)C1=O | 15.1µM* | ? | 3.16µM* | . | ? | ?
Cc1cc(N=NC(=O)c2ccccc2O)c2ccccc2c1O | 10.7µM* | ? | 3.16µM* | -10.3% | -7.2% | ?
COc1cc(C(=O)Nc2ccc3nc(N4CCOCC4)sc3c2)cc(OC)c1OC | -6.5% | -19.6% | 0.8% | . | -3.2% | 5.5%
Cc1ccc(OCc2cc(=O)n3c4c(sc3n2)CCCC4)cc1C | ? | . | . | 1.7% | . | .
Cc1ccc(NC(=O)Nc2ccc3c(c2)CCC3)c(C)c1 | 4.0% | 22.4% | 7.9% | . | 8.3% | -1.6%
O=C(c1cc(-c2ccccc2O)on1)N1CCCCCC1 | 10.7µM* | ? | ? | . | 23.1µM* | ?
SMILES | FLuc counter | ELG1 repair inh | Rab9 prom act | SMN2 splice enh | ELG1 genotox | NPC1 prom act
COC(=O)/C=C(\C)N=Nc1c(O)[nH]c2ccccc12 | 23.9µM* | ? | -0.4% | . | 3.1% | 1.9%
C=CCn1c(SCC(=O)NCC2CCCO2)nc2c([nH]c3ccccc32)c1=O (stereo not given) | 1.5% | 4.11µM* | 8.5% | . | 6.7% | 5.4%
CC(=O)Cn1nnc2sc3c(c2c1=O)CCC(C(C)(C)C)C3 (stereo not given) | 21.3µM* | ? | 2.82µM* | 21.0% | 3.3% | 3.55µM*
Cc1cc(=O)[nH]c2nnc(SCc3c(F)cccc3Cl)n12 | -11.4% | . | . | . | . | .
Cc1ccc2nc(-c3ccc(Br)o3)oc(=O)c2c1 | 2.39µM* | 12.0% | -1.7% | 26.7% | 11.0% | -2.3%
Cc1cc(O)c(C2=Nc3ccccc3SC(c3ccc(Cl)cc3)C2)c(=O)o1 (stereo not given) | 4.78µM* | ? | 3.1% | -59.8% | 7.31µM* | -3.3%
COc1ccc(/C=C2/SC(=S)N(CC(=O)O)C2=O)cc1OCc1ccc(Cl)cc1 | 19µM* | ? | 23.2% | . | 16.7% | -5.2%
COc1ccc(N2CCN(C(CNC(=O)C(=O)NCCCN(C)C)c3cccnc3)CC2)cc1 (stereo not given) | 2.0% | . | . | . | . | .
O=C(NNc1ncnc2ccccc12)c1cccc(Cl)c1 | 2.69µM* | ? | 1.78µM* | . | ? | ?
Cc1cccc(-c2noc(-c3cc(C(C)C)[nH]n3)n2)c1 | 4.78µM* | . | . | . | . | .
Cc1ccc(-c2cc(C(=O)N(C)Cc3cnn(C)c3C)c3cc(Br)ccc3n2)cc1 | 10.7µM* | 5.8µM* | 17.0% | -19.8% | -11.8% | 1.7%
O=c1/c(=C/c2ccc(O)c([N+](=O)[O-])c2)sc2nc3ccccc3n12 | 6.75µM* | ? | 2.9% | -20.0% | 12.1% | 26.1%
Cc1ccc(C)c(-c2cc(C(=O)N/N=C/c3cccnc3)c3ccccc3n2)c1 | ? | 9.0% | 1.0% | . | -7.5% | -7.0%
O=C(NCCc1csc(-c2ccc(C(F)(F)F)cc2)n1)c1ccc(F)c(F)c1 | -17.3% | . | . | . | . | .

Compound activity: PubChem BioAssay, National Center for Advancing Translational Sciences (NCATS)
